# ROMK mod = ROMK potassium channel modulators, primary screen, cell-based, thallium flux, MLSMR library; ATP-sensitive inward rectifier potassium channel 1 (Homo sapiens), P48048; Tet-inducible ROMK, thallium flux fluorescence; actives lie on both sides; B-score at 10 µM; 130,000 compounds, 2% hits; AID 1918, 2009;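 active means signal ratio slope over the read window, or its plate-corrected B-score, at least 3 SD from the plate mean, either direction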;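 further: B-score of the F/F0 ratio slope over 7 to 12 s after thallium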
# Calpain2 inh = inhibitors of pig calpain II, primary screen, biochemical, fluorogenic peptide substrate, 1536-well. purified calpain II, 30 min. inhibition, % at 16 µM. 220,000 compounds, 0.37% hits. AID 1236, 2008;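 active means inhibition above about 50%, limit read from the data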
# WT yeast gro inh = growth inhibition of WT strain, primary screen, mitochondrial fusion inhibitor project, WT and mutant strains, chemical genetic. mitochondrial fusion phenotypic screen. inhibition, % at 10 µM. 190,000 compounds, 2.1% hits; in the data active means inhibition above about 58%; tested in S. cerevisiae
# KCC2 mod = KCC2 cotransporter modulators, thallium flux, primary screen, cell-based, HEK293 KCC2, FluoZin-2 fluorescence, MLSMR; Solute carrier family 12 member 5 (Homo sapiens), Q9H2X9; KCC2 cells, thallium flux FluoZin-2 fluorescence; B-score of Tl+ flux slope (higher = more flux/activation; lower = inhibition) at 10 µM; 190,000 compounds, 2.2% hits;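 active means thallium flux slope and its plate-corrected score both differing from the plate sample mean at a set confidence after two filtering rounds, in either direction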;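 further: slope of fluorescence scaled to starting intensity during 10 to 20 s after thallium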
# Target sequence (Q9H2X9 whole entry, looked up): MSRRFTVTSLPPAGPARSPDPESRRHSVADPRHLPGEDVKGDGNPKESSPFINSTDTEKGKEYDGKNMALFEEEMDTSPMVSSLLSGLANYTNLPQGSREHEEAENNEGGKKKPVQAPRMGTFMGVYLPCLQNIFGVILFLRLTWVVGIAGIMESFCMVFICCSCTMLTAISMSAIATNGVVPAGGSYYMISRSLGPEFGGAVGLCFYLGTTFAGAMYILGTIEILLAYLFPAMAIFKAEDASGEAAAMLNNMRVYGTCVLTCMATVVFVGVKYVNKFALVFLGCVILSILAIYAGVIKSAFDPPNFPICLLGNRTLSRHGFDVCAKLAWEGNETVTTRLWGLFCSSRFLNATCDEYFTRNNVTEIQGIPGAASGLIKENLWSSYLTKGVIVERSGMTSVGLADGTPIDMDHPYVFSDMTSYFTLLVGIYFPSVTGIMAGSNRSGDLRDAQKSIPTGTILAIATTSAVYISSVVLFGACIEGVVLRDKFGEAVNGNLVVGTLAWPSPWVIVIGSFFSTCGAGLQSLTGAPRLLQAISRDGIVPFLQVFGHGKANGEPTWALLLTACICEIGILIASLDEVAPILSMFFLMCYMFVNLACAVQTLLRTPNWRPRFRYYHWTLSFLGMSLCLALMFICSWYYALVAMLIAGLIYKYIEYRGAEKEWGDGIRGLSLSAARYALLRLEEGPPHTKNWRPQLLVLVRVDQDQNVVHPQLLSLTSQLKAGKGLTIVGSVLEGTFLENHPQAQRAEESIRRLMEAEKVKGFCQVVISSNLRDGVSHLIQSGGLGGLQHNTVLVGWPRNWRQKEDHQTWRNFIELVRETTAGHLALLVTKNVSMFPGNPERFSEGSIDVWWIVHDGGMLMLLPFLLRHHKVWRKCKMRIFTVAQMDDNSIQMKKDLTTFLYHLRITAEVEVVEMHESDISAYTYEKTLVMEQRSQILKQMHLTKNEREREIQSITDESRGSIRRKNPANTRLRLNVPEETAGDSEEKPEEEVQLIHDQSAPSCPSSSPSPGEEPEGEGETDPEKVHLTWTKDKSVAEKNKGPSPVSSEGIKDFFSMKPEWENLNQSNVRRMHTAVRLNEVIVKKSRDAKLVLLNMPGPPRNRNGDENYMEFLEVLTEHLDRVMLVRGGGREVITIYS
# Lmaj promast = Leishmania major promastigote growth inhibition, primary screen. inhibition, % at 10 µM. Leishmania major promastigotes, resazurin fluorescence viability. 200,000 compounds, 9% hits. AID 1063, 2008; in the data active means inhibition above about 50%;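 further: promastigotes grown with compound for 44 hours at 28 °C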
# A number is an active result; - = inactive; . = not tested or not shown. Shown are actives, neighbours in structure and some others; about 12% of the full set was active somewhere.
SMILES,ROMK mod,Calpain2 inh,WT yeast gro inh,KCC2 mod,Lmaj promast
CC(C)c1ccc(-c2nn(-c3ccccc3)cc2C2C(C#N)=C(N)OC3=C2C(=O)CC(C)(C)C3)cc1 (stereo not drawn),.,-,-,-,77
CCc1cc2ccc(C)cc2nc1SCC(=O)Nc1cc(C)on1,.,-,-,.,-
COc1ccc(OC)c(NC(=S)N(CCc2c(C)[nH]c3ccc(C)cc23)Cc2cccs2)c1,-,-,-,-,84
COc1ccc(/C=N/NC(=O)CN(Cc2ccccc2)S(=O)(=O)c2ccc3c(c2)OCCO3)cc1,.,-,-,-,90
COc1ccc(-c2cc(C(=O)O)c3sc(N4CCCCC4)nc3n2)cc1OC,-,-,-,-,52
c1csc(C(c2nnnn2C2CCCC2)N2CCOCC2)c1 (stereo not drawn),-,-,-,-,-
CC(C)C(=O)NC(=S)Nc1ccc(S(=O)(=O)N(C)Cc2ccccc2)cc1,-,-,59,-,-
CCOc1ccc(S(N)(=O)=O)cc1-c1nc2c(C(C)(C)C)nn(C)c2c(=O)[nH]1,.,-,.,-,.
S=C(N/N=C/c1ccccc1)N1CCOCC1,.,-,-,16,-
C#CCn1c(=NC(=O)CN2C(=O)CCC2=O)sc2cccc(C)c21,.,-,-,.,-
COc1ccc(C2CC(c3ccccc3)=NN2c2ccc(S(N)(=O)=O)cc2)cc1OC (stereo not drawn),-,-,-,-,-
CC1CC(C)CN(C(=S)Nc2ccc3nc4n(c(=O)c3c2)CCCCC4)C1 (stereo not drawn),-,-,-,-,85
COc1ccc(/C=N/Nc2nc3ccccc3o2)cc1O,-,-,-,-,-
O=c1[nH][nH]c(-c2ccccc2O)c1C(C[N+](=O)[O-])c1ccc(Cl)cc1Cl (stereo not drawn),-,-,-,-,98
CCC(=O)N1CCc2cc(Br)cc(S(=O)(=O)NCCN3CCCCC3C)c21 (stereo not drawn),.,-,-,-,92
COc1ccc(NC(=O)NCCCN2CCCC2=O)cc1,.,-,-,-,-
CN1CCCN(Cc2ccc(Cl)cc2Cl)CC1,-,-,.,-,98
COc1ccc(CNc2ccc3cn[nH]c3c2)c(OC)c1OC,-,-,-,.,-
COc1cc(/C=C(\C#N)c2ccccn2)ccc1OCc1ccc(Cl)cc1,.,-,-,-,-
COc1ccc(S(=O)(=O)N2CCC(CN3C(=O)c4cccc5cccc(c45)C3=O)CC2)cc1,-,-,-,-,98
C=CCOC(=O)C1=C[C@H](c2coc3ccccc3c2=O)[C@@H](CCCO)[C@H](OCC)O1,.,-,-,-,-
Cc1cccc(N(Cc2ccccc2)C(=O)CCl)c1,-,-,-,-,81.5
O=C(COC(=O)CNC(=O)c1ccccc1F)NCCC1=CCCCC1,.,-,-,-,-
CNC(=S)N/N=C/c1cc(C)n(-c2ccc(Cl)c(Cl)c2)c1C,-,-,-,-,-
c1ccc(COc2ccc(OCCCn3cncn3)cc2)cc1,-,-,-,.,-
SMILES,ROMK mod,Calpain2 inh,WT yeast gro inh,KCC2 mod,Lmaj promast
Cc1c(-c2cc(C(=O)O)on2)cnn1C,-,-,-,-,-
COc1ccc(C2C(C(=O)N3CCC(C(N)=O)CC3)CC(=O)N2c2ccc(OC)cc2)cc1 (stereo not drawn),-,-,-,-,-
O=C(NCc1ccccc1)C(=O)Nc1nc(C23CC4CC(CC(C4)C2)C3)cs1,.,-,-,3.93,-
CCN(CC(O)CON=C1c2ccccc2-c2ccccc21)S(=O)(=O)c1ccc(Cl)cc1 (stereo not drawn),.,-,-,-,100.1
Clc1ccc(C(c2nnnn2C2CCCC2)N2CCN(Cc3ccncc3)CC2)cc1 (stereo not drawn),-,-,-,.,88
OC(CNC1CCCC1)COCCOc1ccc(Br)cc1 (stereo not drawn),.,-,.,-,.
O=S(=O)(NC(=NC1CCCC1)C(F)(F)F)c1ccccc1,-,-,-,-,-
COc1ccc2c(c1)c1nc3ccccc3nc1n2CCCN1C(=O)c2ccccc2C1=O,.,-,-,-,-
O=C(NCc1ccc(/C=c2\sc3n(c2=O)CCN=3)o1)C(=O)Nc1ccccc1,-,-,-,-,-
C/C(=C\c1ccccc1)CN1CCN(Cc2ccc(C)o2)C(CCO)C1 (stereo not drawn),-,-,-,-,83
CC1CCN(S(=O)(=O)c2cc(C(=O)N3CCN(c4ncccn4)CC3)ccc2Br)CC1,-,-,-,-,85
CCSc1nc2cc(OC)c(OC)cc2c(=O)n1CCc1ccccc1,.,-,-,.,-
Cc1ccccc1NS(=O)(=O)c1cc(C(=O)Nc2cccc(N(C)S(C)(=O)=O)c2)ccc1C,.,-,-,.,97
Cc1cccc(N(CC(=O)Nc2ccccc2-c2ccccc2)S(=O)(=O)c2ccccc2)c1C,-,-,-,-,50
CCc1cccc(OCCOCCN2CCCC2)c1,.,-,-,-,97
COC(=O)c1ccc(C(=O)OC)c(NC(=S)N2CCN(c3cccc(Cl)c3)CC2)c1,.,-,-,-,74
Cn1c(=O)c2c(ncn2CCC(=O)N/N=C/c2cccnc2)n(C)c1=O,.,-,.,-,.
O=[N+]([O-])c1ccc(/C=N/Nc2nc(-c3ccccc3)c3cc(Br)ccc3n2)o1,-,-,-,-,92.6
CN(C(=S)Nc1ccc(Oc2ccccc2)cc1)C1CCCCC1,-,-,68,-,-
CCO[C@H]1OC(C(=O)N2CCN(Cc3ccc4c(c3)OCO4)CC2)=C[C@@H](C2CC2)[C@@H]1CCCO,.,-,-,-,77
CC(C)C(O)(C#CCN1CCCC1)c1ccccc1 (stereo not drawn),.,-,-,-,-
Cc1nc2ccccc2c(=O)n1NCc1cc(Br)cs1,.,-,-,-,-
COc1ccc(-c2nn(-c3ccccc3)cc2/C=N/NC(=S)NC(C)C)cc1OC,-,-,-,-,61.3
O=C1CC(=O)C(n2cncn2)C(c2c(F)cccc2Cl)C1 (stereo not drawn),.,-,-,.,-
CCCCCC[n+]1c(-c2ccccc2)csc1Nc1ccccc1,-,-,69,-,-
S=C(Nc1ccccn1)NC1CCCC1,-,-,-,-,-
O=C(CSc1c(F)c(F)cc(F)c1F)Nc1ccc(C2SCCS2)cc1,.,-,.,-,.
CN(C)c1cc(-c2ccc(Br)cc2)oc(=O)c1Cl,.,-,.,-,.
CCn1c(SCC(=O)Nc2ccc3c(c2)OCCO3)nnc1-c1c[nH]c2ccccc12,.,-,-,-,60.2

# High-throughput results from PubChem BioAssay.
